CASP6 VEID inh = inhibitors of human caspase-6. P55212. purified caspase-6, Z-VEID-R110 cleavage fluorescence. inhibition, % at 12.5 µM. actives 0.53% (n = 350,000). AID 686996;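 active = mean inhibition across replicates at least about 35%, with every replicate also reaching that limit, limit read from the data; inconclusive = only one of the two criteria met; inactive = neither criterion met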
Glyco luc inh = blocks N-linked glycosylation in D54 reporter cells; D54 ERlucT glycosylation luciferase reporter, 24 h; percent of 100 nM tunicamycin response; reporter increase, % at 12.5 µM; actives 0.23% (n = 360,000); AID 588692;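 active = mean luciferase reporter signal, scaled so untreated is 0 and the glycosylation-blocking control 100, at or above a set limit in every replicate; inconclusive = mean reaches the limit but not every replicate does; inactive = mean below the limit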;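 also: luciferase carries N-glycosylation sites so blocking glycosylation raises the light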
ALR inh = human ALR oxidase inhibition via reduced H2O2; inhibition, % (concentration not given with the values); P55789; actives 3.8% (n = 290,000); purified ALR, DTT oxidation, H2O2 HRP-luminol luminescence;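 active = mean replicate inhibition above about 79%, with every replicate also reaching it, limit read from the data; inconclusive = only one of the two criteria met; inactive = mean below limit and not every replicate reaching it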
CDK5 p35 inh = CDK5/p35 (human) kinase inhibition | inhibition, % at 10 µM | Recombinant CDK5/p35, ADP-Glo luminescence, 60 min | Q00535+Q15078 | actives 0.01% (n = 330,000);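 active = highest replicate inhibition of at least 50% and at least 75% of replicates reaching 50%; inconclusive = only one of the two criteria met; inactive = both criteria failed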
Target sequence (Q00535 whole entry, looked up): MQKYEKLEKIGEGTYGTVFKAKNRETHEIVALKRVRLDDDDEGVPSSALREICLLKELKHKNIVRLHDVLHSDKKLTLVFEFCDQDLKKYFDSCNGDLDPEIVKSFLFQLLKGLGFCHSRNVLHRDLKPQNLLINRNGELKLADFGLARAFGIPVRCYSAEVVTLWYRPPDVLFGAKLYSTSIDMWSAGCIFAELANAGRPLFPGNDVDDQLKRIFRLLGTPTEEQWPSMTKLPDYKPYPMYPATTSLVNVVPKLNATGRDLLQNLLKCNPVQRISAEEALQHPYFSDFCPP
Target sequence (Q15078 whole entry, looked up): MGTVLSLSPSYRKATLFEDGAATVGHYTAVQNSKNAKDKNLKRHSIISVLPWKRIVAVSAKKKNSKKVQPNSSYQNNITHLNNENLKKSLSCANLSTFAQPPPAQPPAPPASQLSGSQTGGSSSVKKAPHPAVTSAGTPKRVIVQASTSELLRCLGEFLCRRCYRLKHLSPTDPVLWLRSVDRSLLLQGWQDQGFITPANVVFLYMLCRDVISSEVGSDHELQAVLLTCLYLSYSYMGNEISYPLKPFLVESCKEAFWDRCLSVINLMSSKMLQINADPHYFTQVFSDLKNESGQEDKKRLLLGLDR
NSD2 inh = blocks human histone methyltransferase NSD2; O96028; NSD2 peptide methylation, AlphaScreen, 120 min; inhibition, % at 12.5 µM; actives 0.54% (n = 310,000); in the data active = inhibition above about 50%
SUMO Mot1 rescue = SUMOylation pathway inhibition by Mot1-301 growth rescue. S. cerevisiae Mot1-301 growth rescue, ATP luminescence, 38.5C; percent above DMSO median, 100 means doubled. growth rescue, % at 18.8 µM. actives 1% (n = 320,000);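 active = every valid replicate shows activation above 250% relative to neutral control wells; inactive = the rest, any valid replicate at or below 250%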
Yeast Mot1 SUMO = SUMO pathway inhibitors in yeast Mot1-301 growth; 2,300 tested, under 10 active; growth activity, percent, % at 42 µM; shares compounds with SUMO Mot1 rescue; S. cerevisiae Mot1-301 galactose growth, ATP luminescence, 24 h; -100 = growth of slx-deleted rescue strain; AID 493004;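 active = Signal drops as the depositor expects, and the fitted half-maximal dose is no more than ten times the top valid tested dose; inconclusive = Poor fit, or a flat curve whose signal drops by 30% to 70%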;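 also: more negative values mean stronger growth rescue toward the control strain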
Large screens that a line does not name were inactive (follow-up assays come after a bar, where shown). Rows were chosen to be rich in hits. Some 3.9% of all compounds tested hit in one or more screens of this group.

CCN(CC)CCNC(=O)c1cc2c(-c3cccc(OC)c3)nn(C)c2s1	none
COc1ccccc1/C=C/C(=O)N1CCc2cc(OC)c(OC)cc2C1C (configuration not stated)	SUMO Mot1 rescue 388.7 | Yeast Mot1 SUMO inactive
CCOC(=O)N1CCC(NC(=O)CS(=O)(=O)Cc2nc(-c3ccc(OC)cc3)oc2C)CC1	none (no result: CDK5 p35 inh)
Cc1cc(C(=O)OCC(=O)Nc2cccc(S(N)(=O)=O)c2)c2ccccc2n1	SUMO Mot1 rescue 647 | Yeast Mot1 SUMO inactive
O=C(CSc1nnc(CNC(=O)c2ccccc2F)o1)NCCc1ccccc1	SUMO Mot1 rescue active (no result: CASP6 VEID inh) | Yeast Mot1 SUMO inactive
O=C(C[C@H]1CC[C@H]2[C@@H](COC[C@H](O)CN2Cc2nccs2)O1)NCc1ccccc1F	none (no result: Glyco luc inh, ALR inh, CDK5 p35 inh, NSD2 inh, SUMO Mot1 rescue)
COc1ccc(C2C(C(C)=O)=C(O)C(=O)N2CCO)c(OC)c1 (configuration not stated)	SUMO Mot1 rescue 893.0 (no result: CASP6 VEID inh) | Yeast Mot1 SUMO inactive
CC1=CC2=NC(=O)/C(=C\c3cc(C)n(-c4ccccc4)c3C)C(=N)N2O1	SUMO Mot1 rescue 510.6 | Yeast Mot1 SUMO inactive
Cn1c(SCC(=O)N/N=C/c2ccc([N+](=O)[O-])s2)nnc1-c1ccc(Cl)cc1	SUMO Mot1 rescue 957.8 (no result: CASP6 VEID inh) | Yeast Mot1 SUMO inactive
O=C(N/C(=C/c1ccc2c(c1)OCO2)C(=O)N1CCOCC1)c1cccs1	SUMO Mot1 rescue 765 (no result: CASP6 VEID inh) | Yeast Mot1 SUMO inactive
COCC(=O)Nc1ccc2c(c1)C(=O)N(C)C[C@H](OC)[C@H](C)CN(C(C)=O)[C@H](C)CO2	none (no result: Glyco luc inh, ALR inh, CDK5 p35 inh, NSD2 inh, SUMO Mot1 rescue)
O=C(NC1CCCC1)C(c1cccs1)N(C(=O)c1ccno1)c1ccccc1 (configuration not stated)	SUMO Mot1 rescue 815.0 (no result: CASP6 VEID inh) | Yeast Mot1 SUMO inactive
O=C(c1cc(-c2ccc(Cl)c(Cl)c2)on1)N1CCN(c2ccccc2)CC1	SUMO Mot1 rescue active (no result: CASP6 VEID inh) | Yeast Mot1 SUMO inactive
CCCNc1nc2ccccc2c(=O)[nH]1	SUMO Mot1 rescue 542.9 | Yeast Mot1 SUMO inactive
Cc1ccc([N+](=O)[O-])cc1NC(=O)CSc1nncc2ccccc12	none
Cc1n[nH]c(=O)c2c(NC(=O)COC(=O)Cc3ccc(Cl)cc3Cl)oc(C)c12	SUMO Mot1 rescue 535.3 | Yeast Mot1 SUMO inactive
NCCSc1c(-c2ccc(Cl)cc2)[nH]c2ccccc12	none
CO[C@@H]1CN(C)C(=O)c2cc(NC(=O)c3nc4ccccc4s3)ccc2OC[C@@H](C)N(Cc2cncnc2)C[C@@H]1C	none (no result: Glyco luc inh, ALR inh, CDK5 p35 inh, NSD2 inh, SUMO Mot1 rescue)
CC(C)Sc1ccc(C(=O)Nc2ccc(F)cc2F)cn1	SUMO Mot1 rescue 537 | Yeast Mot1 SUMO inactive
C[C@@H]1CN([C@H](C)CO)C(=O)c2cccc(NC(=O)c3ccncc3)c2O[C@H]1CN(C)C(=O)Nc1ccc2c(c1)OCO2	none (no result: Glyco luc inh, ALR inh, CDK5 p35 inh, NSD2 inh, SUMO Mot1 rescue)
CN1C(=O)c2cc(NC(=O)C3CCCCC3)ccc2OC[C@H]2O[C@H](CC(=O)NCCc3ccncc3)CC[C@H]21	none (no result: Glyco luc inh, ALR inh, CDK5 p35 inh, NSD2 inh, SUMO Mot1 rescue)
COc1ccc(NC(=O)Cn2c(=O)cnc3ccccc32)cc1S(=O)(=O)N1CCCCC1	SUMO Mot1 rescue 427.9 | Yeast Mot1 SUMO inactive
Oc1c(Cl)c(Cl)c2ncccc2c1Cl	none (no result: ALR inh, SUMO Mot1 rescue)
O=C(NCC1CCCO1)c1nn2c(C(F)(F)F)cc(-c3cc(Br)cs3)nc2c1Br (configuration not stated)	SUMO Mot1 rescue 472 | Yeast Mot1 SUMO inactive
CN(C)c1cccc2c1c(NC(=O)Nc1ccc(F)cc1F)nn2C	none
Cc1noc(C)c1NC(=O)N(C)C[C@@H]1Oc2c(NC(=O)C3CC3)cccc2C(=O)N([C@H](C)CO)C[C@@H]1C	none (no result: Glyco luc inh, ALR inh, CDK5 p35 inh, NSD2 inh, SUMO Mot1 rescue)
C[C@@H]1CCCCO[C@H](CN(C)C(=O)Nc2ccc(C(F)(F)F)cc2)[C@@H](C)CN([C@H](C)CO)C(=O)c2cc(NS(=O)(=O)c3cn(C)cn3)ccc2O1	none (no result: Glyco luc inh, ALR inh, CDK5 p35 inh, NSD2 inh, SUMO Mot1 rescue)
Cn1c(CN2CCOCC2)nnc1SCC(N)=O	SUMO Mot1 rescue 538.2 (no result: CASP6 VEID inh, ALR inh) | Yeast Mot1 SUMO inactive
C[C@@H]1CN([C@@H](C)CO)C(=O)c2cccc(NS(=O)(=O)c3cn(C)cn3)c2O[C@H]1CN(C)Cc1ccccc1	none (no result: Glyco luc inh, ALR inh, CDK5 p35 inh, NSD2 inh, SUMO Mot1 rescue)
O=C(NNC(=O)c1ccccc1O)c1ccco1	SUMO Mot1 rescue active | Yeast Mot1 SUMO inactive
